# An excerpt weighted towards active compounds, which were near 7.5% of everything screened.
# VACV mCherry inh: vaccinia inhibition (mCherry reporter); Vaccinia virus mCherry reporter infection, fluorescence; Potency, µM (doses to about 36.5 µM), without a hit: top-dose activity change, negative = inhibition, actives largely listed as inhibitors; 310,000 tested, 0.63% active; calls by dose curve; tested in A549 cells; further: potency means the concentration at half of the fitted maximal effect; nearly all actives have a fitted effect of over 35% in size
# HCV inhibitor: blocks hepatitis C virus; Huh7.5.1 HCVcc-Cre infection, luciferase reporter, 44 h; Potency, µM (titrated, usually from 41.8 µM), for the others: at the highest dose activity change, negative = inhibition, most hits filed as inhibitors; 340,000 tested, 3.4% active; AID 651820; further: potency means the concentration at half of the fitted maximal effect
#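 After 44 h co-culture of compound, cells and HCVcc-Cre (~0.5 moi), substrate is added for 15 min at room temperature and luciferase measured over 15 sec. Cells were seeded at 1,000/well and pre-cultured 4 h.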
# FMDV antiviral: antivirals against foot and mouth disease virus; 410,000 tested, 1.2% active; Potency, µM (highest dose often 57.9 µM), inactives show at the top dose activity change, negative = inhibition, hits mostly inhibitors; FMDV antiviral cell-based qHTS; calls by dose curve; tested in HEK293T cells; further: read-out not given here; potency means the concentration at half of the fitted maximal effect; nearly all actives have a fitted effect of over 45% in size
# Vaccinia Venus: vaccinia inhibition (Venus reporter); 330,000 tested, 0.46% active; Vaccinia virus Venus reporter expression, fluorescence; Potency, µM (titrated, usually from 36.5 µM), inactives show top-dose activity change, negative = inhibition, most hits filed as inhibitors; calls by dose curve; tested in A549 cells; further: potency means the concentration at half of the fitted maximal effect; nearly all actives have a fitted effect of over 30% in size
# Giardia FBPA inh: Giardia lamblia aldolase inhibition | A8B2U2 | purified Giardia FBPA | Potency, µM (doses to about 59.6 µM), for inactives: top-dose activity, negative = inhibition, usual class: inhibitors | 290,000 tested, 0.71% active | AID 2451; further: potency means the concentration at half of the fitted maximal effect; nearly all actives have a fitted effect of over 55% in size
# Target sequence (A8B2U2 whole entry, looked up): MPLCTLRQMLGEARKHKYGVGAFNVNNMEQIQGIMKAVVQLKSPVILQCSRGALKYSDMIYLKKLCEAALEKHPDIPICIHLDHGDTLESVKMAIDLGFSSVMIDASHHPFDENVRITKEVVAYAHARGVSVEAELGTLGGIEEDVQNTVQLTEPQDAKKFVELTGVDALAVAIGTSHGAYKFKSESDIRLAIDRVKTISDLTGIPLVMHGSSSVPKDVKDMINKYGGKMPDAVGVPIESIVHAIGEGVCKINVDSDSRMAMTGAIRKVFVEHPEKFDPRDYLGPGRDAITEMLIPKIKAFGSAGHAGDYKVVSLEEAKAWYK
#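 Giardia FBPA (40 nM reagent) was preincubated 10 min at RT with compound (up to 57.5 uM final), then substrate plus GAPDH/TPI/NAD/arsenate coupling system with diaphorase/resazurin was added; resorufin fluorescence (525/598 nm) was read after 20 min.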
# HCMV antiviral: inhibitors of human cytomegalovirus. AID 1259415. 410,000 tested, 4.5% active. HFF cells, HCMV-luciferase reporter, 72 h; hits give low values. activity change, negative = inhibition, % at 57.5 µM; in the data active means activity change below about -60%; inconclusive means no clear call, values can overlap the other calls; inactive means above about -39%
#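 After 16 h attachment at 37C, HFF cells received test compound and HCMV-luciferase (1 PFU/cell); reporter luminescence read 72 h later, data normalized against buffer-only and known inhibitor Salinomycin.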
# * hit, by the source's call; i = inactive; ? = inconclusive; / = no result given; [ ] = remark or other dose. Unless noted, the call rests on the fitted dose curve; in most records, active means well fitted curve in the direction sought with a large enough effect; inconclusive means small, poorly fitted or top-dose-only effect, or another doubt; inactive means no such curve, though single readings can be large; an effect the other way counts as inactive or inconclusive. On the % scale 0 is the no-effect control and ±100 the full control effect.
SMILES,VACV mCherry inh,HCV inhibitor,FMDV antiviral,Vaccinia Venus,Giardia FBPA inh,HCMV antiviral
COc1cccc(C(=O)N/N=C(/c2ccccc2)c2ccccn2)c1,2µM*,?,?,?,-28%,-102*
CCc1nnc(NC(=O)CCC(=O)NC2CCCCCC2)s1,-13%,-2%,20%,-2%,10%,-31
O=c1[nH]c(=O)n(Cc2ccccc2Cl)c(O)c1/C=C1/C=CC=N1,i,-6%,-29%,38%,2%,-89*
COc1ccc(CNCCC(c2ccccc2)c2ccc(OC(C)C)cc2)cc1OC (stereo not given),?,11µM*,-25%,-24%,8%,-37
O=C(COc1cccc2cccnc12)N/N=C/c1ccccc1O,2.5µM*,?,5%,-27%,22%,?
CC1CCN(c2c(NCC3CCC(C(=O)Nc4ccccn4)CC3)c(=O)c2=O)CC1 (stereo not given),i,-1%[8.37 µM],6%,-17%,0%,-13
COc1ccccc1C1NC=C([N+](=O)[O-])C=C1[N+](=O)[O-] (stereo not given),-20%,?,?,74%,?,-7
Cc1ccn2c(Nc3ccc(F)cc3)c(-c3ccccn3)nc2c1,?,/,-14%,?,/,-10
CCCN(C(=O)c1ccc2c(SCC(=O)O)c3c(nc2c1)CCC3)c1cccc(C)c1,-6%[7.34 µM],12%,-10%,4%[7.34 µM],/,-60*
C/C(=N\Nc1ccc(S(=O)(=O)Nc2ccccc2)cc1[N+](=O)[O-])c1ccncc1,/,/,/,/,6%,28
COc1ccccc1-c1ncn(Cc2cccc(-c3ccccc3)c2)c1CC(C)C,?,/,28µM*,?,/,?
Cc1cc(-c2nnc(SCC(=O)Nc3ccc(C)c(C)c3)n2N)n[nH]1,-21%,0%,4%,-2%,/,13
CCOCN(C(=O)Cn1c(CC(C)C)nc2ccccc21)c1c(C)cccc1CC,7%,/,-30%,-7%,/,-62*
CNC(=S)SCCOc1ccccc1C,-16%,39%,40%,-14%,-9%,-69*
O=c1[nH]cnc2c1ncn2C1OC(CO)C(O)C1O (stereo not given),?,14%,-14%,-22%,-2%,41
CCN(Cc1ccncc1)Cc1nc(CC2CC2)no1,-19%,15%,-17%,-11%,4%,-60*
